# Screening data (PubChem BioAssay)
# RE007 growth inh = less growth of the S. pombe RE007 Vpr strain | S. pombe RE007 Vpr strain, BacTiter-Glo ATP luminescence, 24 h | Potency, µM (series often up to 92.2 µM), most hits filed as inhibitors | hit rate 0.21% among 360,000; active means well fitted falling curve with a large enough effect; inconclusive means small, poorly fitted or top-dose-only effect; inactive means no such curve, though single readings can be large or run the other way; further: nearly all actives have a fitted effect of over 50% in size
#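 Fission yeast strain RE007, carrying one chromosomally integrated HIV-1 vpr copy, was seeded at OD 0.01 in PMG+AL medium with 23 nL pinned compound. After 24 h at 30 °C and 99% humidity, viability was read by BacTiter-Glo luminescence.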
# VACV mCherry inh = vaccinia inhibition (mCherry reporter) | Potency, µM (top dose mostly 36.5 µM), most hits filed as inhibitors | hit rate 0.63% among 310,000 | Vaccinia virus mCherry reporter infection, fluorescence; calls by dose curve; tested in A549 cells; further: nearly all actives have a fitted effect of over 35% in size
# LmPK inh = inhibitors of Leishmania mexicana pyruvate kinase | Q27686 | purified LmPK, Kinase-Glo ATP luminescence, 1 h | Potency, µM (top dose mostly 57.5 µM), hits mostly inhibitors | hit rate 0.37% among 290,000 | AID 1721
# Target sequence (Q27686 whole entry, looked up): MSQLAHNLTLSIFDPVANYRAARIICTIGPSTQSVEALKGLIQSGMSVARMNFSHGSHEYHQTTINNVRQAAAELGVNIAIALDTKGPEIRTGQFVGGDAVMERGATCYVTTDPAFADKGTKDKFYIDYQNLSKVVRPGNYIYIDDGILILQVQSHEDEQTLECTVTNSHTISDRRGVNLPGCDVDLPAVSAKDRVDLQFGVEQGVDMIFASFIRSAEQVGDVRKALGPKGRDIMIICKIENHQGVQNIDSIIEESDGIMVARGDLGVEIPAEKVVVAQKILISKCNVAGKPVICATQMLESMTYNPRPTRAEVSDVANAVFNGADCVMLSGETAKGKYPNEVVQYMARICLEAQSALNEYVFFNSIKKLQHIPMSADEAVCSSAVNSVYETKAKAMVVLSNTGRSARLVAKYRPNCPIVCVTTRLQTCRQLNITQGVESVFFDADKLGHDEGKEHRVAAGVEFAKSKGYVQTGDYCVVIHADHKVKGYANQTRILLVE
#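 0.1 nM LmPK, 0.5 mM PEP, 0.1 mM ADP; 50 mM imidazole pH 7.2, 7 mM MgCl2, 50 mM KCl; 1 h RT. Kinase-Glo luminescence readout, normalized to no-enzyme (full inhibition) and uninhibited wells.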
# Vaccinia Venus = vaccinia inhibition (Venus reporter); hit rate 0.46% among 330,000; Vaccinia virus Venus reporter expression, fluorescence; Potency, µM (titrated, usually from 36.5 µM), usual class: inhibitors; calls by dose curve; tested in A549 cells; further: nearly all actives have a fitted effect of over 30% in size
# AMA1-RON2 inh = AMA1-RON2 (P. falciparum) interaction inhibition. hit rate 0.2% among 360,000. AID 720542. Potency, µM (top dose mostly 58.2 µM), most hits filed as inhibitors. AlphaScreen AMA1-biotinylated RON2 peptide binding; further: nearly all actives have a fitted effect of over 45% in size
#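 AMA1 (3D7) with his tag at 25 nM final met compounds first, then biotinylated RON2 peptide at 25 nM; detection used donor plus acceptor beads, 10 µg/mL apiece, read by AlphaScreen after 30 min at room temperature.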
# Tb PYK inh = inhibitors of Trypanosoma brucei pyruvate kinase | Q57TT1 | TbPYK enzyme, Kinase-Glo Plus ATP luminescence, 45 min | Potency, µM (titrated, usually from 76.8 µM), usual class: inhibitors | hit rate 0.12% among 410,000 | AID 624173; further: nearly all actives have a fitted effect of over 50% in size
#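 Readout: single end-point luminescence (Kinase-Glo Plus, 10 min). Reaction conditions were TbPYK/substrate plus 130 uM ADP, 45 min at RT, pH 7.2 TEA buffer. No-enzyme wells served as controls, and data were normalized before concentration-response fitting.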
# Numbers stand for hits; . = inactive; ? = inconclusive; / = no result shown; [ ] = remark or other dose. This is a sample that favours compounds with a hit; in the whole collection about 1.3% have one here. Unless noted, the call rests on the fitted dose curve; in most records, active means well fitted curve in the direction sought with a large enough effect; inconclusive means small, poorly fitted or top-dose-only effect, or another doubt; inactive means no such curve, though single readings can be large; an effect the other way counts as inactive or inconclusive.
SMILES,RE007 growth inh,VACV mCherry inh,LmPK inh,Vaccinia Venus,AMA1-RON2 inh,Tb PYK inh
COc1ccc(Cn2c(-c3ccc(OC)cc3)n[nH]c2=S)cc1,.,.,?,.,.,?
Nc1nc(-c2ccc(-c3ccccc3)cc2)cs1,?,?,.,?,.,.
c1ccc(-c2noc(-c3ccc4c(c3)OCO4)n2)nc1,?,.,3.2µM,.,.,11µM
COc1ccccc1OCc1n[nH]c(=S)n1Cc1ccccc1,.,.,.,.,.,4µM
COc1cccc2cc(C(=O)NCc3ccco3)c(=O)oc12,.,.,.,.,.[2.32 µM],.
CN(C)CCCn1c(=S)[nH]c2ccccc2c1=O,.,.,.,.,.,.
Cc1ccccc1C1(CC(=O)N2CCCCC2C)CC(=O)N(Cc2cccnc2)C1=O (centres undefined),/,.,/,.,/,/
Clc1ccccc1/C=C/c1nc(-c2ccccn2)no1,?,.,4µM,.,.,.
COCCN1CCN(C(=O)c2cnn(-c3nccc(-c4ccccc4F)n3)c2-c2ccco2)CC1,/,.,/,.,/,/
CCn1nc(C)c(CN2Cc3ccccc3OC(c3ccccc3OC)C2)c1C (centres undefined),/,.,/,.,/,/
O=C1N=c2ccc([N+](=O)[O-])cc2=C1c1sc(=O)[nH]c1O,.,.,?,.,.,.
O=C(NC(Nc1ncc(S(=O)(=O)c2ccc([N+](=O)[O-])cc2)s1)(C(F)(F)F)C(F)(F)F)c1ccc(Cl)cc1,.,18µM,.,?,.,.
COc1ccccc1C1CN(CCNC(=O)c2sccc2Cl)Cc2ccccc2O1 (centres undefined),/,.,/,.,/,/
CC(=NNC(=S)N1CC2CCC(CC2)C1)c1nccs1,32µM,?,/,?,?,?
Cc1cc2nc(N3CCC(NC(C)c4nc(-c5ccccn5)no4)CC3)nc(C)c2cc1C (centres undefined),/,.,/,.,/,/
O=C(CCS(=O)(=O)c1ccc(Br)cc1)Nc1ccc(F)cc1F,/,.,/,.,/,.
COCC(=O)Nc1ncc(S(=O)(=O)c2ccc([N+](=O)[O-])cc2)s1,.,?,.,.,.,.
O=C(NNC(=O)c1cc(-c2ccncc2)nc2ccccc12)c1ccccc1O,.,13µM,/,?,.,.
Nc1ccc(N=Nc2ccccc2)c2cccnc12,.,/,.,/,20µM,.
Nc1nc2ccccc2n1C(=O)c1ccc(F)cc1,.,.,25.1µM,.,.,.
O=C(NN=C1CCCC1)c1n[nH]c2c1CCC2,.,?,.,?,.,.
O=C(CS(=O)c1ccc(C(F)(F)F)cc1[N+](=O)[O-])Oc1ccccc1 (centres undefined),45µM,.,.,.,.,.
CCCS(=O)(=O)NCc1c(C)ncc2c1CCN(C(=O)/C=C/c1ccc(F)cc1F)C2,/,.,/,.,/,/
COC(=O)[C@]12CCC(C)(C)C[C@@H]1[C@@H]1C(=O)C=C3[C@@]4(C)C=C(C#N)C(=O)C(C)(C)[C@@H]4CC[C@@]3(C)[C@]1(C)CC2,/,/,/,/,/,.
COc1cc(=O)n2c(c1C(=O)NC(C)c1ccco1)CCN(Cc1ccccc1C(F)(F)F)CC2 (centres undefined),/,.,/,.,/,/
SMILES,RE007 growth inh,VACV mCherry inh,LmPK inh,Vaccinia Venus,AMA1-RON2 inh,Tb PYK inh
Cc1ccc(S(=O)(=O)O/N=C2\CCCc3ccccc32)cc1,.,.,.,.,.,.
Cc1c(C(=O)N2CCCCCC2)sc2ncnc(NCC3CCCO3)c12 (centres undefined),/,.,/,.,/,/
CC(C)Oc1ccc(Cn2c(-c3ccco3)n[nH]c2=S)cc1,.,28µM,14µM,?,.,2.5µM
CC1=C(C)/C(=N\OS(=O)(=O)c2ccccc2)C=CC1=O,7.9µM,?,.,?,?,.
O=C(O)c1ccc2nc(-c3ccco3)c(-c3ccco3)nc2c1,.,.,.,.,.,?
S=c1[nH]nc(-c2ccco2)n1-c1cccc2ccccc12,.,.,7.9µM,.,.,2.8µM
Nc1nc(-c2ccc(Oc3ccccc3)cc2)cs1,.,/,.,/,.,.
O=C(CSc1c2c(nc3ccccc13)CCC2)Nc1ccc(F)cc1,/,.,/,.,/,.
N=c1ccn2c(n1)O[C@H]1[C@H](O)[C@@H](CO)O[C@H]12,.,/,.,/,.,.
CCCn1c(=N)n(CC(O)COc2cccc(C)c2)c2ccccc21 (centres undefined),.,/,.,/,.,.
Cc1cc(N(C)C)ccc1N=Nc1ccc(N)cc1,.,.,/,.,14.1µM,.
C/C(=N\NC(=O)c1ccc2c(c1)OCCO2)c1ccccc1,.,.,11µM,.,.,?
Cc1ccc2c(C)c(C(=O)N(Cc3ccc(N(C)C)cc3)C3CCS(=O)(=O)C3)oc2c1 (centres undefined),.,.,.,.,18µM,.
CCC1C(=O)NCCN1Cc1ccc2c(c1)CN(Cc1cccc(OC)c1)CCO2 (centres undefined),/,.,/,.,/,/
CC1(C)Cc2ccccc2C2=NNC(=O)C2=N1,.,?,.,28.2µM,.,.
O=C(N/N=C/c1ccc(N2CCOCC2)o1)c1cccc([N+](=O)[O-])c1,.,.,.,.,.,13µM
COC(=O)C12OCC34C(CC5C(C)=C(O)C(=O)CC5(C)C3C(O)C1O)OC(=O)C(OC(=O)/C=C(\C)C(C)C)C24 (centres undefined),?,?,/,1.3µM,.,.
c1ccc(-c2noc(C3CCCCC3)n2)nc1,35µM,.,?,.,.,.
CCOC(=O)C(=O)Nc1cc(C)on1,.,.,16µM,.,.,.
COc1ccc2cc1Oc1ccc(cc1)CC1c3c(cc(OC)c4c3Oc3cc5c(cc3O4)CCNC5C2)CCN1C (centres undefined),.,?,.,?,14µM,.
COc1ccc(CN2CCOc3ccc(C(O)c4cccnc4)cc3C2)c(F)c1 (centres undefined),/,.,/,.,/,/
COc1ccc(-c2csc(N)n2)cc1,.,14.1µM,.,?,.,.
C/C(=N\NC(=O)c1cc(-c2cccnc2)nc2ccccc12)c1ccc(O)cc1O,.,11µM,.,?,.,.
